FLuc modulator = firefly luciferase modulation, counter-screen for miR-21 project | purified FLuc, Km substrates, luminescence inhibition | 360,000 compounds, 6.9% hits | Potency, µM (highest dose often 57.5 µM), inactives show top-dose activity change, negative = inhibition, most hits filed as inhibitors;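 further: plate controls were vehicle for no effect and reference inhibitor for full effect; nearly all actives have a fitted effect of over 55% in size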
Target sequence (P08659 whole entry, looked up): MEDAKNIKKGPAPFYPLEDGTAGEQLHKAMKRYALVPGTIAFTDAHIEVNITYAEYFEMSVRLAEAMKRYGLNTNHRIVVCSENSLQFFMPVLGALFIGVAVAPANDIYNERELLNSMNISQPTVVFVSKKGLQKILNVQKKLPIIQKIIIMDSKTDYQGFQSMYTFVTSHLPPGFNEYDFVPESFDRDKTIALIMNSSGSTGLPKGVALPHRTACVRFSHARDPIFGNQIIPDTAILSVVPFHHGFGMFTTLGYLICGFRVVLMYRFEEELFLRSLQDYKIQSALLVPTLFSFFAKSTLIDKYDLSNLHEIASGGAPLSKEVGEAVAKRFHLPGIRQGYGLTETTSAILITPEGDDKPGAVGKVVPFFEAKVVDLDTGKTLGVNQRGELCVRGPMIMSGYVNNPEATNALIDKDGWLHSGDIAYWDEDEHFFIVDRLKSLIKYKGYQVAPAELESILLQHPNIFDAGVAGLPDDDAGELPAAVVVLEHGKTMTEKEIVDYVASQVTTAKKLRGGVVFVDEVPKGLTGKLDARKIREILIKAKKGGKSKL
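Purified P. pyralis luciferase, 10 nM final, with Km-level 10 uM D-luciferin and 10 uM ATP in 50 mM Tris acetate pH 7.5, 10 mM Mg acetate, 0.01% Tween-20, 0.05% BSA; 6-point qHTS titration about 60 µM downward; luminescence read.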
NPC1 promoter act = activators of NPC1 promoter; Potency, µM (top dose mostly 9.22 µM), for the others: at the top dose activation, most hits filed as activators; 320,000 compounds, 2.4% hits; Huh7 NPC1 promoter luciferase reporter, 24 h; further: % of control where 0% means no effect; nearly all actives have a fitted effect of over 60% in size
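Luminescence read-out of NPC1 promoter-driven luciferase in stably transfected Huh7 cells; compounds delivered in DMSO and left 24 h at 37C, 5% CO2, qHTS titration format.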
ELG1 genotoxic = genotoxicity induction in ELG1-luciferase HEK293T cells; HEK293T ELG1-luciferase reporter, luminescence, 16 h; Potency, µM (top dose mostly 46 µM), without a hit: at the top dose activity change, positive = activation, actives largely listed as activators; 330,000 compounds, 1.3% hits; AID 504466; further: % of control where 0% means no effect; nearly all actives have a fitted effect of over 60% in size
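Screening used a luciferase reporter fused to human ELG1 in HEK293T cells. Luminescence was read on a CCD plate imager after 16 hr exposure and 30 min ONE-Glo incubation.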
SMN2 splice enh = SMN2 splice variant enhancement. Potency, µM (titrated, usually from 46.1 µM), without a hit: top-dose activity change, positive = activation, actives largely listed as activators. AID 1458. HEK293 SMN2-luciferase splicing reporter, luminescence, 30-36 h. 210,000 compounds, 2.8% hits; further: % of control where 0% means no effect; nearly all actives have a fitted effect of over 55% in size
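HEK293 cells carry an SMN2 […]–luciferase reporter in which exon 7 inclusion puts luciferase in frame. Cells were plated 10-12 h before compound addition, then incubated 30-36 h at 37C. ONE-Glo luminescence was read; sodium butyrate at 4.5 mM final served as control.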
Luc counter = counter-screen: inhibitors of Kinase-Glo firefly luciferase; Q27757; Kinase-Glo luciferase, ATP luminescence, 8 min; Potency, µM (doses to about 38.3 µM), inactives show at the highest dose activity change, negative = inhibition, usual class: inhibitors; 200,000 compounds, 0.28% hits; AID 1379; further: on the % scale 0 is the no-effect control and ±100 the full control effect; nearly all actives have a fitted effect of over 60% in size
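Recombinant Kinase-Glo luciferase, 10 uM ATP (linear range), luciferin; imidazole pH 7.2 / KCl / MgCl2 / Tween / BSA buffer; 8 min RT; luminescence.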
Rab9 promoter act = activates the Rab9 promoter; 320,000 compounds, 2.8% hits; Huh7 Rab9 promoter-luciferase reporter, luminescence, 24 h; Potency, µM (series often up to 9.22 µM), for inactives: at the highest dose activation, negative = inhibition, actives largely listed as activators; AID 485297; further: % of control where 0% means no effect; nearly all actives have a fitted effect of over 60% in size
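Luminescence from Amplite-detected luciferase (10 minutes, ambient) reports Rab9 promoter activation. Before that, stable Rab9-luciferase Huh7 cells (1500/well, reduced-serum OP-MEM I plus 10% FBS) were exposed to compound for 24 hours at 37C.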
An asterisk follows results filed as active; ? = inconclusive; . = no result given; ! = not active in a repeat. Compounds with a hit are over-represented: about 7.4% of the library has one in this group of screens. The call rests on the fitted dose curve; in most records, active means well fitted curve in the direction sought with a large enough effect; inconclusive means small, poorly fitted or top-dose-only effect, or another doubt; inactive means no such curve, though single readings can be large; an effect the other way counts as inactive or inconclusive. Potency means the concentration at half of the fitted maximal effect.

SMILES	FLuc modulator	NPC1 promoter act	ELG1 genotoxic	SMN2 splice enh	Luc counter	Rab9 promoter act
CCn1c(=O)cc(OCC(=O)Nc2cc(OC)c(OC)c(OC)c2)c2ccccc21	1%	.	.	6%	.	.
N#C/C(=N/Nc1ccc(OC(F)(F)F)cc1)C(N)=S	11µM*	-25%	-3%	.	.	-36%
CSc1nnc(-c2ccc(Cl)cc2Cl)o1	12µM*	?	?	16%	-1%	?
Cc1cc(C)n2nc(Nc3ccccc3)cc2n1	17µM*	18%	29%	25%	-7%	23%
COC(=O)c1ccc(NC(=O)N2CCc3c([nH]c4ccccc34)C2c2ccc(C)cc2)cc1 (stereo not given)	-6%	.	.	-3%	.	.
O=C(COc1ccccc1[N+](=O)[O-])Nc1cccc(S(=O)(=O)N2CCCC2)c1	.	.	-3%	.	.	.
COc1cccc(/C=C/C(=O)Nc2ccc(C(=O)Nc3cccc(S(N)(=O)=O)c3)cc2)c1OC	?	2%	-2%	.	.	8%
Cc1sc2ncnc(N3CCC(C(=O)Nc4nc(-c5cccs5)cs4)CC3)c2c1C	11µM*	-21%	1%	.	.	-20%
CC(C)Cc1cc(C(=O)NCc2ccco2)no1	17µM*	?	?	.	.	4µM*
O=C(Nc1c(C(=O)N2CCN(c3ccccc3F)CC2)oc2ccccc12)c1ccc(Br)o1	-12%	.	.	.	.	.
O=C(O)Cn1cc(/C=c2/sc3nc4ccccc4n3c2=O)c2ccccc21	11µM*	-1%	0%	17%	0%	-3%
CC(CN1CCCCC1)OC(=O)c1ccc2c(c1)OCCO2 (stereo not given)	?	23%	?	.	.	22%
CC(C)(C)c1ccc(C(=O)Nc2ccccc2NC(=O)c2ccco2)cc1	19µM*	-1%	-3%	-13%	-1%	-2%
Cc1ccc(NC(=O)CCC(=O)c2cccs2)c(Br)c1	?	?	?	.	.	3.5µM*
Cn1cccc1C(=O)OCC(=O)Nc1sccc1C#N	.	.	21µM*	.	.	.
COc1ccc2cc(-c3csc(-c4cccnc4)n3)ccc2c1	2.1µM*	3.2µM*	13µM*	13µM*	-9%	?
COc1ccccc1Nc1ccc(Nc2ccccc2OC)nn1	9.5µM*	?	?	.	.	?
COc1ccc(Nc2nc3ccc(C)cc3nc2-n2nc(C)cc2C)cc1Cl	-1%	.	.	-7%	.	.
CC(=O)Oc1ccc(C(=O)NCCc2ccccc2)cc1	9.5µM*	0.4µM*	15%	8.9µM*	-16%	0.5µM*
O=C(O)c1cc(N/N=C/c2ccc(N3CCOCC3)s2)ccc1Cl	7.6µM*	?	?	?	-6%	3.2µM*
COc1ccc(/C=N/NC(=O)c2cccc(NC(C)=O)c2)c(OC)c1	-17%	1%	0%	-6%	-3%	3%
O=C(CSc1nnc(SCc2ccc(Cl)cc2)s1)N/N=C/c1ccc(C(=O)O)cc1	1.3µM*	10%	2%	.	.	0%
CS(=O)(=O)c1cccc(-c2csc(N3CCC(C(N)=O)CC3)n2)c1	0%	2.5µM*!	10%	.	.	?
Cc1ccc(-n2c(C)cc(C(=O)COc3cccnc3[N+](=O)[O-])c2C)cc1	17µM*	-2%	?	-42%	0%	-5%
CC1CN(C(=O)Nc2ccc(C(=O)NCCc3ccccc3)cc2)c2ccccc2S1 (stereo not given)	-10%	.	.	14µM*	.	.
O=C1NC2(C=Cc3c(ccc4ccccc34)O2)Oc2ccccc21 (stereo not given)	6µM*	?	15%	-5%	0%	28%
Cn1c(CC(=O)Nc2ccccc2)nnc1SCC(=O)Nc1ccc(N2CCOCC2)cc1	12µM*	21%	?	.	.	15%
COC(=O)c1cc(-c2cccs2)nn1-c1ccccc1	-14%	-2%	-4%	5%	-2%	-11%
O=C(c1ccc2c(c1)N(Cc1ccc(F)cc1)C(=O)c1ccccc1S2(=O)=O)N1CCCCCC1	-4%	.	.	-3%	.	.

High-throughput results: PubChem BioAssay, National Center for Advancing Translational Sciences (NCATS)
